# Data: publication PMC11062922 (Nature Chemical Biology, 2023)
# Read-outs that look alike come from different tables or passages of the source.
# Experiments:
# [1] = test system: IKBKE; details: read-out: apparent Kd, n = 1
# [2] = test system: NUAK1; details: read-out: apparent Kd, n = 1
# [3] = compound concentrations:100 nM and 1000 nM (sheet 'Lestaurtinib' of Supplementary Table 1),run:Lestaurtinib_02364_R2,Plate:MR002
# [4] = compound concentrations:100 nM and 1000 nM (sheet 'Lestaurtinib' of Supplementary Table 1),run:Lestaurtinib_02364_R3,Plate:MR002
# [5] = compound concentrations:100 nM and 1000 nM (sheet 'Lestaurtinib' of Supplementary Table 1),run:Lestaurtinib_02367_R1,Plate:MR003
# [6] = compound concentrations:100 nM and 1000 nM (sheet 'Lestaurtinib' of Supplementary Table 1),run:Lestaurtinib_02381_R1,Plate:MR004
# [7] = compound concentrations:100 nM and 1000 nM (sheet 'Lestaurtinib' of Supplementary Table 1),run:Lestaurtinib_02437_R1,Plate:MR007
# [8] = compound concentrations:100 nM and 1000 nM (sheet 'Lestaurtinib' of Supplementary Table 1),run:Lestaurtinib_02437_R2,Plate:MR007
# [9] = compound concentrations:100 nM and 1000 nM (sheet 'Lestaurtinib' of Supplementary Table 1),run:Lestaurtinib_02438_R1,Plate:MR008
# [10] = compound concentrations:100 nM and 1000 nM (sheet 'Lestaurtinib' of Supplementary Table 1),run:Lestaurtinib_02438_R2,Plate:MR008
# [11] = compound concentrations:100 nM and 1000 nM (sheet 'Lestaurtinib' of Supplementary Table 1),run:Lestaurtinib_02443_R2,Plate:MR009
# [12] = compound concentrations:100 nM and 1000 nM (sheet 'Lestaurtinib' of Supplementary Table 1),run:Lestaurtinib_02482_R1,Plate:MR011
# [13] = compound concentrations:100 nM and 1000 nM (sheet 'Lestaurtinib' of Supplementary Table 1),run:Lestaurtinib_02482_R3,Plate:MR011
# [14] = compound concentrations:100 nM and 1000 nM (sheet 'Lestaurtinib' of Supplementary Table 1),run:Lestaurtinib_02487_R2,Plate:MR012
substance,measurement,setting,value
Lestaurtinib,potency estimated from few doses,"[1]; compound concentrations:100 nM and 1000 nM (sheet 'Lestaurtinib' of Supplementary Table 1),run:Lestaurtinib_02364_R1,Plate:MR002",769 nM
same,potency estimated from few doses,[1]; [3],896 nM
same,potency estimated from few doses,[1]; [4],647 nM
same,potency estimated from few doses,[1]; [5],711 nM
same,potency estimated from few doses,"[1]; compound concentrations:100 nM and 1000 nM (sheet 'Lestaurtinib' of Supplementary Table 1),run:Lestaurtinib_02367_R2,Plate:MR003",972 nM
same,potency estimated from few doses,[1]; [6],695 nM
same,potency estimated from few doses,"[1]; compound concentrations:100 nM and 1000 nM (sheet 'Lestaurtinib' of Supplementary Table 1),run:Lestaurtinib_02381_R2,Plate:MR004",551 nM
same,potency estimated from few doses,"[1]; compound concentrations:100 nM and 1000 nM (sheet 'Lestaurtinib' of Supplementary Table 1),run:Lestaurtinib_02381_R3,Plate:MR004",713 nM
same,potency estimated from few doses,"[1]; compound concentrations:100 nM and 1000 nM (sheet 'Lestaurtinib' of Supplementary Table 1),run:Lestaurtinib_02407_R3,Plate:MR005",883 nM
same,potency estimated from few doses,"[1]; compound concentrations:100 nM and 1000 nM (sheet 'Lestaurtinib' of Supplementary Table 1),run:Lestaurtinib_02422_R3,Plate:MR006",976 nM
same,potency estimated from few doses,[1]; [7],554 nM
same,potency estimated from few doses,[1]; [8],807 nM
same,potency estimated from few doses,"[1]; compound concentrations:100 nM and 1000 nM (sheet 'Lestaurtinib' of Supplementary Table 1),run:Lestaurtinib_02437_R3,Plate:MR007",71.2 nM
same,potency estimated from few doses,[1]; [9],861 nM
same,potency estimated from few doses,[1]; [10],834 nM
same,potency estimated from few doses,"[1]; compound concentrations:100 nM and 1000 nM (sheet 'Lestaurtinib' of Supplementary Table 1),run:Lestaurtinib_02443_R1,Plate:MR009",745 nM
same,potency estimated from few doses,[1]; [11],713 nM
same,potency estimated from few doses,[1]; [12],1130 nM
same,potency estimated from few doses,[1]; [13],627 nM
same,potency estimated from few doses,[1]; [14],1150 nM
same,potency estimated from few doses,"[1]; compound concentrations:100 nM and 1000 nM (sheet 'Lestaurtinib' of Supplementary Table 1),run:Lestaurtinib_02487_R3,Plate:MR012",756 nM
same,potency estimated from few doses,"[1]; compound concentrations:100 nM and 1000 nM (sheet 'Lestaurtinib' of Supplementary Table 1),run:Lestaurtinib_02496_R1,Plate:MR013",710 nM
same,potency estimated from few doses,"[1]; compound concentrations:100 nM and 1000 nM (sheet 'Lestaurtinib' of Supplementary Table 1),run:Lestaurtinib_02496_R2,Plate:MR013",695 nM
same,potency estimated from few doses,"[1]; compound concentrations:100 nM and 1000 nM (sheet 'Lestaurtinib' of Supplementary Table 1),run:Lestaurtinib_02566_R1,Plate:MR014",877 nM
same,potency estimated from few doses,"[1]; compound concentrations:100 nM and 1000 nM (sheet 'Lestaurtinib' of Supplementary Table 1),run:Lestaurtinib_02572_R1,Plate:MR015",756 nM
same,potency estimated from few doses,"[1]; compound concentrations:100 nM and 1000 nM (sheet 'Lestaurtinib' of Supplementary Table 1),run:Lestaurtinib_02572_R2,Plate:MR015",857 nM
same,potency estimated from few doses,"[1]; compound concentrations:100 nM and 1000 nM (sheet 'Lestaurtinib' of Supplementary Table 1),run:Lestaurtinib_02572_R3,Plate:MR015",855 nM
same,potency estimated from few doses,"[1]; compound concentrations:100 nM and 1000 nM (sheet 'Lestaurtinib' of Supplementary Table 1),run:Lestaurtinib_02577_R1,Plate:MR016",799 nM
same,potency estimated from few doses,"[1]; compound concentrations:100 nM and 1000 nM (sheet 'Lestaurtinib' of Supplementary Table 1),run:Lestaurtinib_02577_R2,Plate:MR016",785 nM
same,potency estimated from few doses,"[1]; compound concentrations:100 nM and 1000 nM (sheet 'Lestaurtinib' of Supplementary Table 1),run:Lestaurtinib_02577_R3,Plate:MR016",713 nM
same,potency estimated from few doses,"[1]; compound concentrations:100 nM and 1000 nM (sheet 'Lestaurtinib' of Supplementary Table 1),run:Lestaurtinib_02584_R2,Plate:MR017",744 nM
same,potency estimated from few doses,"[1]; compound concentrations:100 nM and 1000 nM (sheet 'Lestaurtinib' of Supplementary Table 1),run:Lestaurtinib_02584_R3,Plate:MR017",935 nM
same,potency estimated from few doses,"[1]; compound concentrations:100 nM and 1000 nM (sheet 'Lestaurtinib' of Supplementary Table 1),run:Lestaurtinib_02601_R3,Plate:MR018",796 nM
same,potency estimated from few doses,"[1]; compound concentrations:100 nM and 1000 nM (sheet 'Lestaurtinib' of Supplementary Table 1),run:Lestaurtinib_02606_R1,Plate:MR019",995 nM
same,potency estimated from few doses,"[1]; compound concentrations:100 nM and 1000 nM (sheet 'Lestaurtinib' of Supplementary Table 1),run:Lestaurtinib_02624_R2,Plate:MR020",729 nM
same,potency estimated from few doses,"[1]; compound concentrations:100 nM and 1000 nM (sheet 'Lestaurtinib' of Supplementary Table 1),run:Lestaurtinib_02624_R3,Plate:MR020",787 nM
same,potency estimated from few doses,"[1]; compound concentrations:100 nM and 1000 nM (sheet 'Lestaurtinib' of Supplementary Table 1),run:Lestaurtinib_02724_R1,Plate:MR021",731 nM
same,potency estimated from few doses,"[1]; compound concentrations:100 nM and 1000 nM (sheet 'Lestaurtinib' of Supplementary Table 1),run:Lestaurtinib_02724_R2,Plate:MR021",809 nM
same,potency estimated from few doses,"[1]; compound concentrations:100 nM and 1000 nM (sheet 'Lestaurtinib' of Supplementary Table 1),run:Lestaurtinib_02724_R3,Plate:MR021",582 nM
same,potency estimated from few doses,"[1]; compound concentrations:100 nM and 1000 nM (sheet 'Lestaurtinib' of Supplementary Table 1),run:Lestaurtinib_02741_R1,Plate:MR023",782 nM
same,potency estimated from few doses,"[1]; compound concentrations:100 nM and 1000 nM (sheet 'Lestaurtinib' of Supplementary Table 1),run:Lestaurtinib_02741_R2,Plate:MR023",810 nM
same,potency estimated from few doses,"[1]; compound concentrations:100 nM and 1000 nM (sheet 'Lestaurtinib' of Supplementary Table 1),run:Lestaurtinib_02741_R3,Plate:MR023",965 nM
same,potency estimated from few doses,"[1]; compound concentrations:100 nM and 1000 nM (sheet 'Lestaurtinib' of Supplementary Table 1),run:Lestaurtinib_02748_R1,Plate:MR024",505 nM
same,potency estimated from few doses,"[1]; compound concentrations:100 nM and 1000 nM (sheet 'Lestaurtinib' of Supplementary Table 1),run:Lestaurtinib_02748_R3,Plate:MR024",810 nM
same,potency estimated from few doses,"[1]; compound concentrations:100 nM and 1000 nM (sheet 'Lestaurtinib' of Supplementary Table 1),run:Lestaurtinib_02752_R1,Plate:MR025",783 nM
same,potency estimated from few doses,"[1]; compound concentrations:100 nM and 1000 nM (sheet 'Lestaurtinib' of Supplementary Table 1),run:Lestaurtinib_02752_R2,Plate:MR025",786 nM
same,potency estimated from few doses,"[1]; compound concentrations:100 nM and 1000 nM (sheet 'Lestaurtinib' of Supplementary Table 1),run:Lestaurtinib_02752_R3,Plate:MR025",596 nM
same,potency estimated from few doses,"[1]; compound concentrations:100 nM and 1000 nM (sheet 'Lestaurtinib' of Supplementary Table 1),run:Lestaurtinib_02765_R1,Plate:MR026",860 nM
same,potency estimated from few doses,"[1]; compound concentrations:100 nM and 1000 nM (sheet 'Lestaurtinib' of Supplementary Table 1),run:Lestaurtinib_02765_R3,Plate:MR026",731 nM
same,potency estimated from few doses,"[1]; compound concentrations:100 nM and 1000 nM (sheet 'Lestaurtinib' of Supplementary Table 1),run:Lestaurtinib_02768_R1,Plate:MR028",686 nM
same,potency estimated from few doses,"[1]; compound concentrations:100 nM and 1000 nM (sheet 'Lestaurtinib' of Supplementary Table 1),run:Lestaurtinib_02768_R2,Plate:MR028",820 nM
same,potency estimated from few doses,"[1]; compound concentrations:100 nM and 1000 nM (sheet 'Lestaurtinib' of Supplementary Table 1),run:Lestaurtinib_02768_R3,Plate:MR028",628 nM
same,potency estimated from few doses,"[1]; compound concentrations:100 nM and 1000 nM (sheet 'Lestaurtinib' of Supplementary Table 1),run:Lestaurtinib_02795_R1,Plate:MR022",874 nM
same,potency estimated from few doses,"[1]; compound concentrations:100 nM and 1000 nM (sheet 'Lestaurtinib' of Supplementary Table 1),run:Lestaurtinib_02795_R3,Plate:MR022",1210 nM
same,potency estimated from few doses,"[1]; compound concentrations:100 nM and 1000 nM (sheet 'Lestaurtinib' of Supplementary Table 1),run:Lestaurtinib_02802_R3,Plate:MR029",831 nM
same,potency estimated from few doses,"[1]; compound concentrations:100 nM and 1000 nM (sheet 'Lestaurtinib' of Supplementary Table 1),run:Lestaurtinib_02896_R1,Plate:MR030",749 nM
same,potency estimated from few doses,"[1]; compound concentrations:100 nM and 1000 nM (sheet 'Lestaurtinib' of Supplementary Table 1),run:Lestaurtinib_02896_R3,Plate:MR030",608 nM
same,potency estimated from few doses,"[1]; compound concentrations:100 nM and 1000 nM (sheet 'Lestaurtinib' of Supplementary Table 1),run:Lestaurtinib_03172_R2,Plate:MR031",814 nM
same,potency estimated from few doses,"[1]; compound concentrations:100 nM and 1000 nM (sheet 'Lestaurtinib' of Supplementary Table 1),run:Lestaurtinib_03172_R3,Plate:MR031",662 nM
same,potency estimated from few doses,"[1]; compound concentrations:100 nM and 1000 nM (sheet 'Lestaurtinib' of Supplementary Table 1),run:Lestaurtinib_03252_R1,Plate:MR032",804 nM
same,potency estimated from few doses,"[1]; compound concentrations:100 nM and 1000 nM (sheet 'Lestaurtinib' of Supplementary Table 1),run:Lestaurtinib_03260_R1,Plate:MR033",1210 nM
same,potency estimated from few doses,"[1]; compound concentrations:100 nM and 1000 nM (sheet 'Lestaurtinib' of Supplementary Table 1),run:Lestaurtinib_03260_R3,Plate:MR033",943 nM
same,potency estimated from few doses,"[2]; compound concentrations:100 nM and 1000 nM (sheet 'Lestaurtinib' of Supplementary Table 1),run:Lestaurtinib_02339_R1,Plate:MR001",94.5 nM
same,potency estimated from few doses,"[2]; compound concentrations:100 nM and 1000 nM (sheet 'Lestaurtinib' of Supplementary Table 1),run:Lestaurtinib_02339_R2,Plate:MR001",55.6 nM
same,potency estimated from few doses,[2]; [3],62.3 nM
same,potency estimated from few doses,[2]; [4],66.1 nM
same,potency estimated from few doses,[2]; [5],51.3 nM
same,potency estimated from few doses,"[2]; compound concentrations:100 nM and 1000 nM (sheet 'Lestaurtinib' of Supplementary Table 1),run:Lestaurtinib_02367_R3,Plate:MR003",78 nM
same,potency estimated from few doses,[2]; [6],85.9 nM
same,potency estimated from few doses,"[2]; compound concentrations:100 nM and 1000 nM (sheet 'Lestaurtinib' of Supplementary Table 1),run:Lestaurtinib_02407_R1,Plate:MR005",124 nM
same,potency estimated from few doses,"[2]; compound concentrations:100 nM and 1000 nM (sheet 'Lestaurtinib' of Supplementary Table 1),run:Lestaurtinib_02407_R2,Plate:MR005",200 nM
same,potency estimated from few doses,"[2]; compound concentrations:100 nM and 1000 nM (sheet 'Lestaurtinib' of Supplementary Table 1),run:Lestaurtinib_02422_R1,Plate:MR006",69.5 nM
same,potency estimated from few doses,[2]; [7],89.8 nM
same,potency estimated from few doses,[2]; [8],113 nM
same,potency estimated from few doses,[2]; [9],94.3 nM
same,potency estimated from few doses,[2]; [10],82.5 nM
same,potency estimated from few doses,[2]; [11],163 nM
same,potency estimated from few doses,"[2]; compound concentrations:100 nM and 1000 nM (sheet 'Lestaurtinib' of Supplementary Table 1),run:Lestaurtinib_02473_R1,Plate:MR010",93 nM
same,potency estimated from few doses,"[2]; compound concentrations:100 nM and 1000 nM (sheet 'Lestaurtinib' of Supplementary Table 1),run:Lestaurtinib_02473_R2,Plate:MR010",56.8 nM
same,potency estimated from few doses,[2]; [12],115 nM
same,potency estimated from few doses,"[2]; compound concentrations:100 nM and 1000 nM (sheet 'Lestaurtinib' of Supplementary Table 1),run:Lestaurtinib_02482_R2,Plate:MR011",74.4 nM
same,potency estimated from few doses,[2]; [13],87.3 nM
same,potency estimated from few doses,"[2]; compound concentrations:100 nM and 1000 nM (sheet 'Lestaurtinib' of Supplementary Table 1),run:Lestaurtinib_02487_R1,Plate:MR012",60.4 nM
same,potency estimated from few doses,[2]; [14],99.7 nM
